In assay [1] the test system is Wnt5a (protein binding on small-molecule microarray). In words: small molecules binding Wnt5a protein – biophysical, small-molecule microarray, 635/667 nm fluorescence, primary screen (AID 1142).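 Note: fluorescence read at 667 nm with signal to noise per printed feature.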 Particulars: 635 nm fluorescence, higher = more signal.
A short description of assay [2]: ATP-based viability of Huh7 replicon cells – cell-based, CellTiter-Glo luminescence, basal, 48 h, cytotoxicity control for HCV replication inhibitor project, primary screen (AID 1143).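 Note: Huh7 hepatoma cells carrying a hepatitis C replication reporter with no stimulus; test concentration not given here.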 Particulars: higher = more signal, called active from +8 up or from −8 down. (In general: Replicon systems follow genome replication, usually without infectious particles.)
Assay [3] in a line: Pseudomonas biofilm growth suppression – PAO1 strain, BacTiter-Glo luminescence, LB-PBS, primary screen (AID 1144). The settings on record: P. aeruginosa PAO1 biofilm, 12 h, higher = more signal.
Assay [4] in a line: basal CRE-LacZ reporter activity in PC12 – cell-based, unstimulated, primary screen (AID 1145). The settings on record: no forskolin, luminescence, 4.5 h, higher = more signal, called active from +8 up or from −8 down.
Assay [5] can be described thus: forskolin-driven CRE-LacZ activity in PC12 – cell-based, CRE-LacZ reporter, forskolin-stimulated, primary screen (AID 1146).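 Note: PC12 cells with 6xCRE LacZ reporter stimulated by forskolin 10 µM; beta-galactosidase reporter signal reflecting CREB driven transcription.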 The settings on record: luminescence, 4.5 h, higher = more signal, called active from +8 up or from −8 down.
Assay [6] addresses Streptavidin (Streptomyces avidinii) (UniProt P22629). In words: compounds binding control protein streptavidin – biophysical, small-molecule microarray, 635/667 nm fluorescence, artefact control for SMM compound annotation, primary screen (AID 1147).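 Note: signal reflects streptavidin binding to arrayed compounds as a control protein.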 The settings on record: higher = more signal.
The nature of assay [7]: probe aInhba binding on compound microarray – biochemical, small-molecule microarray, 635/667 nm fluorescence, primary screen (AID 1148).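 Note: score merges 667nm spot fluorescence with signal-to-noise for antibody binding to printed compounds.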 Particulars: higher = more signal.
Assay [8] deals with Torsin-1A (Homo sapiens) (UniProt O14656). In words: TOR1A wild-type binding on microarray – cell lysate, small-molecule microarray, lysate, 635/667 nm, primary screen (AID 1149). Particulars: COS7 hTOR1A-WT lysate, 635 nm fluorescence, higher = more signal.
Assay [9] shares this target. In words: torsin A mutant lysate binding on microarrays – cell lysate, small-molecule microarray, COS7 lysate, 635/667 nm fluorescence, primary screen (AID 1150).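 Note: score pools 667 nm emission and signal to noise measuring lysate protein binding.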 Particulars: COS7 hTOR1A mutant lysate, 635 nm fluorescence, higher = more signal.
In assay [10] the test system is Sonic hedgehog protein (Shh). In words: Sonic hedgehog microarray binding compounds – biochemical, small-molecule microarray, 635/667 nm fluorescence, primary screen (AID 1151).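 Note: Shh protein binding to compounds spotted on small-molecule microarray slides; score combines spot fluorescence intensity with signal-to-noise across triplicate slides.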 Particulars: 635 nm fluorescence, higher = more signal.
Assay [11] is described as follows: optical density shifts of acrAB sulA E. coli – strain DRC41, OD650, 48 h, E. coli filamentation inducer project, primary screen (AID 1152).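 Note: E. coli MC1000 strain DRC41 lacking acrAB efflux pump and sulA.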 The settings on record: higher = more signal, called active from +8 up or from −8 down.
A short description of assay [12]: probe aLefty1 binding on compound microarray – biochemical, small-molecule microarray, 635/667 nm fluorescence, primary screen (AID 1153).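 Note: score merges spot fluorescence with signal-to-noise ratio from the scanned slide images.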 The settings on record: higher = more signal.
A short description of assay [13]: plasmodial surface anion channel blockers, osmotic lysis – cell-based, P. falciparum Indochina, OD700, 1 h, primary screen (AID 1154). The settings on record: P. falciparum Indochina infected RBC osmotic lysis, higher = more signal, called active from +8 up or from −8 down.
Assay [14] in a line: plasmodial surface anion channel blockers, osmotic lysis – cell-based, P. falciparum Indochina, OD700, 2 h, primary screen (AID 1155).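 Note: lysis reports solute entry through the parasite surface anion channel PSAC.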 The settings on record: P. falciparum Indochina infected erythrocytes, higher = more signal, called active from +8 up or from −8 down.
Assay [15] is described as follows: changes in parasitized red cell lysis, either direction – P. falciparum Indochina, OD700, 3 h, PSAC antagonist project, primary screen (AID 1156). Particulars: P. falciparum-infected erythrocytes, osmotic lysis, higher = more signal, called active from +8 up or from −8 down.
Assay [16] in a line: plasmodial surface anion channel blockers, osmotic lysis – cell-based, P. falciparum Indochina, OD700, 18 h, primary screen (AID 1157). Particulars: P. falciparum Indochina infected erythrocytes, osmotic lysis OD700, 18 h; higher = more signal, called active from +8 up or from −8 down.
The nature of assay [17]: S6 kinase pathway phospho-S6 level changes – cell-based, A549, cytoblot, luminescence, serum-stimulated, primary screen (AID 1158).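 Note: serum-stimulated A549 lung adenocarcinoma cells; signal is phosphorylated S6 detected by cytoblot immunostaining with HRP secondary.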 The settings on record: 5 h, higher = more signal.
Assay [18] concerns the target NADPH oxidase 2 (Homo sapiens) (UniProt P04839). In words: compounds shifting NOX2 Amplex Red fluorescence – cell-based, HEK293-NOX2, PMA-stimulated, NOX inhibitor project, primary screen (AID 1159). Note: test concentration not given here. The settings on record: 45 min, higher = more signal, called active from +8 up or from −8 down.
The target of assay [19] is NADPH oxidase 4 (Homo sapiens) (UniProt Q9NPH5). In words: compounds shifting NOX4 Amplex Red fluorescence – cell-based, HEK293-NOX4, tetracycline-induced, NOX inhibitor project, primary screen (AID 1160). Particulars: HEK293-NOX4, Amplex Red H2O2 fluorescence, 45 min; higher = more signal, called active from +8 up or from −8 down.
In assay [20] the target is NADPH oxidase 5 (Homo sapiens) (UniProt Q96PH1). In words: compounds shifting NOX5 Amplex Red fluorescence – cell-based, HEK293-NOX5, NOX inhibitor project, primary screen (AID 1161). Particulars: HEK293-NOX5, ionomycin, 45 min, higher = more signal.

Activity calls are given as the source filed them. Unless noted, the rule behind the calls is not given here.

NADPH oxidase 4 (Homo sapiens), sequence (Q9NPH5 whole entry, looked up): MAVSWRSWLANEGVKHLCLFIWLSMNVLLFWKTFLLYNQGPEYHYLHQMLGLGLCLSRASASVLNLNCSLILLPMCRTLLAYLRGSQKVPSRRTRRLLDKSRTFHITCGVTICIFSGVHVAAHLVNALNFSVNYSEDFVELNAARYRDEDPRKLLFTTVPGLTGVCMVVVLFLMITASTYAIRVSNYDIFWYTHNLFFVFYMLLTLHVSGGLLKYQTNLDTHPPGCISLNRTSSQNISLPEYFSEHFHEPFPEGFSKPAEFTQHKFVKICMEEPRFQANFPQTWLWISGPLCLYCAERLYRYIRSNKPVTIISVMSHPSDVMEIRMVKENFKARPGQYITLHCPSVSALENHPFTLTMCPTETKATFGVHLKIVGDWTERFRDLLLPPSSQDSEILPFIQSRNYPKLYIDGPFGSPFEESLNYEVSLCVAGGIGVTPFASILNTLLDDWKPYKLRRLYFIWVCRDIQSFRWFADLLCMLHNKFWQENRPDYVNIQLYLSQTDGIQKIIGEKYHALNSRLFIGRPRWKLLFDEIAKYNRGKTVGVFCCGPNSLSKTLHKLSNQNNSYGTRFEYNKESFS
NADPH oxidase 5 (Homo sapiens), sequence (Q96PH1 whole entry, looked up): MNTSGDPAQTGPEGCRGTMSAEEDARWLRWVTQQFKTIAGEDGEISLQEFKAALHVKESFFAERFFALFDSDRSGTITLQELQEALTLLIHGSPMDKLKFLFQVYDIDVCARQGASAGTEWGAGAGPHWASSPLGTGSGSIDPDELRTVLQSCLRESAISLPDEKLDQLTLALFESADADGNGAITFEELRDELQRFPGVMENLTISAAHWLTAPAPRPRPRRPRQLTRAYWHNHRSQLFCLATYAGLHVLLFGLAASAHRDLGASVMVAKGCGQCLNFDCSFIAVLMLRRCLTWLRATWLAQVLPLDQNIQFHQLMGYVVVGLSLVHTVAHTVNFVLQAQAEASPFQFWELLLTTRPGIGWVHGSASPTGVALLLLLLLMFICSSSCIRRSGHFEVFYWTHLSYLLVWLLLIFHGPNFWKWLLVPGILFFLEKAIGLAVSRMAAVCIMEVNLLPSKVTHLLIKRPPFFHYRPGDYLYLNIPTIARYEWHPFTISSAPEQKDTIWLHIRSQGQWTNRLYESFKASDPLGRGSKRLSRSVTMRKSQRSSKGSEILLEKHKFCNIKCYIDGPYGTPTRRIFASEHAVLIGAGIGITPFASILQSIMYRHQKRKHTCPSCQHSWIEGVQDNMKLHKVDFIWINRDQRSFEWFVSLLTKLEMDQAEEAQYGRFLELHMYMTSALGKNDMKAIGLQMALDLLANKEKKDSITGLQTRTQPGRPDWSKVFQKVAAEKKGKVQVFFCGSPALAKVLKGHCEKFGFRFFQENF
NADPH oxidase 2 (Homo sapiens), sequence (P04839 whole entry, looked up): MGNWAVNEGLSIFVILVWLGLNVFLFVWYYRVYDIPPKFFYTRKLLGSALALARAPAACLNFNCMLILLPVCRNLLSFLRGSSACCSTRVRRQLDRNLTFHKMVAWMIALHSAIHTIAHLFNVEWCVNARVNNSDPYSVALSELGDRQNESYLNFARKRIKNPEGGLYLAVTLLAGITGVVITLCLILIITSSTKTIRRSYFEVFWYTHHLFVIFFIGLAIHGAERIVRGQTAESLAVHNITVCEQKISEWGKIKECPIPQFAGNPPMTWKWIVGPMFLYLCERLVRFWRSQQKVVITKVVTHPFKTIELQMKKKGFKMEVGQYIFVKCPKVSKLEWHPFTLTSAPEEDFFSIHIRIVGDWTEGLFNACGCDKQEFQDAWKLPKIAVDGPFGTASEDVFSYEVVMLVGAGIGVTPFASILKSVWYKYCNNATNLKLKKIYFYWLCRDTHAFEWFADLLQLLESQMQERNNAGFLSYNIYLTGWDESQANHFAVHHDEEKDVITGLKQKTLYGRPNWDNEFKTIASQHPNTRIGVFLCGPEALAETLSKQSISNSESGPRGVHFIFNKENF
Streptavidin (Streptomyces avidinii), sequence (P22629 whole entry, looked up): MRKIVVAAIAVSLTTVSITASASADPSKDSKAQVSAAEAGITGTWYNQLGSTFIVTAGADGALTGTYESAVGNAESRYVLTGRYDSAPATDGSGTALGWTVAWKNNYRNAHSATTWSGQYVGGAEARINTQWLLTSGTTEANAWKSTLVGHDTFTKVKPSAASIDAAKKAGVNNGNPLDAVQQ
Torsin-1A (Homo sapiens), sequence (O14656 whole entry, looked up): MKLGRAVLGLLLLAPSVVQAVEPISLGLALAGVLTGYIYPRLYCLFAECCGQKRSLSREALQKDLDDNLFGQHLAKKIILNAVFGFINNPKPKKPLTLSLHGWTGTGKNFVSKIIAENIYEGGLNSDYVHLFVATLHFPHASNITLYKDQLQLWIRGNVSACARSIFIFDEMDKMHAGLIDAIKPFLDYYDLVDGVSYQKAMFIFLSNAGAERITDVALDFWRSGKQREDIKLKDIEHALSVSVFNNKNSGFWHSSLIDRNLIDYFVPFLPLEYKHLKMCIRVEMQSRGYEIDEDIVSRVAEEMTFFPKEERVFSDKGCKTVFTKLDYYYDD

With `COc1cc(C(O)C2C=CC3C(=O)N(C)C(=O)C3N2NC(=O)OC(C)(C)C)cc(OC)c1OC` (stereo not given), the composite z-score was 0.653 in assay [1]; 0.671 in assay [6]; 0.798 in assay [7]; -0.146 with Torsin-1A (Homo sapiens) [8]; 0.727 in the assay with Torsin-1A (Homo sapiens) [9]; -0.32 in [10]. In addition, the composite z-score in [12] came to 0.733. In addition, the z-score in [2] is 0.778 (inactive); in assay [3], 0.66 (inactive); in [4] it was -0.326 (inactive); in assay [5], 1.25 (inactive); in assay [11], -1.47 (inactive); in assay [13] it was -0.249 (inactive). Also, the z-score in [14] is 1 (inactive); in assay [15] it was -0.226 (inactive); in [16] it was 1.12 (inactive); in assay [17], -1.27; in assay [18], -0.231 (inactive); in [19], -0.726 (inactive). The z-score in assay [20] was -1.48.

Take `O=C1c2ccccc2[C@](Cc2ccccc2I)(C(=O)NC2CC2)[C@H](c2ccc(CO)cc2)N1Cc1ccccc1Cl`: the composite z-score in [1] was 0.805; in [6] it was 0.191; in assay [7], 0.168; in the assay with Torsin-1A (Homo sapiens) [8], 0.501; with Torsin-1A (Homo sapiens) [9], 1.04; in [10] it was 1. This compound also displayed a composite z-score in assay [12] of 0.44. In addition, the z-score in assay [2] was -0.77 (inactive); in assay [3], 0.167 (inactive); in assay [4], 0.468 (inactive); in assay [5], -0.159 (inactive); in assay [11] it was -1.03 (inactive); in [13] it was 8.39 (active). In addition, the z-score in assay [14] is 0.825 (inactive); in assay [15], 2.82 (inactive); in [16] it was 0.966 (inactive); in [17], -0.283; in [18], 0.717 (inactive); in [19] it was 0.466 (inactive). Besides, the z-score in assay [20] came out at 0.739.

`CN(C)CCCCNC(=O)[C@H]1C[C@H]2C(=O)N[C@@H](CCCC[N+](C)(C)C)C(=O)N2[C@H]1c1cccc(OCCO)c1`: the composite z-score in assay [1] worked out at 0.446; in assay [6] it was 0.773; in assay [7] it was 0.0228; in the assay with Torsin-1A (Homo sapiens) [8] it was 1.04; with Torsin-1A (Homo sapiens) [9], 1.01; in assay [10], 2.01. Also, the composite z-score in assay [12] came to 0.145. The z-score in [2] is -0.255 (inactive); in assay [3], -1.16 (inactive); in [4], -0.659 (inactive); in assay [5], -0.197 (inactive); in [11] it was 0.125 (inactive); in assay [13] it was 3.16 (inactive). Moreover, the z-score in assay [14] is 0.77 (inactive); in assay [15], 0.675 (inactive); in assay [16], 0.178 (inactive); in [17] it was -0.294; in assay [18], 2.19 (inactive); in [19], 1.58 (inactive). The z-score in assay [20] was 1.26.

As to `CCCC=C(CCC)[C@@H](NC(=O)Cc1ccccc1)c1ccc(C(=O)OC)cc1`, the composite z-score in assay [1] is 0.372; in [6] it was 1.68; in [7] it was 0.376; in the assay with Torsin-1A (Homo sapiens) [8] it was -0.0377; in the assay with Torsin-1A (Homo sapiens) [9] it was -0.414; in [10], -0.284. Moreover, in assay [12], the composite z-score came to 1.47. Besides, the z-score is -2.2 (inactive) in assay [2]; 0.354 (inactive) in assay [3]; 0.0041 (inactive) in [4]; 0.545 (inactive) in assay [5]; -1.45 (inactive) in [11]; 1.19 (inactive) in assay [13]. Further, the z-score in assay [14] is 0.194 (inactive); in assay [15], -0.0448 (inactive); in [16], 0.25 (inactive); in assay [17], -0.504; in assay [18], -0.458 (inactive); in assay [19] it was 0.261 (inactive). The z-score in assay [20] stood at 1.89.

Source of the values: PubChem BioAssay.
